± gives the standard deviation of the averaged measurements.
Tests used:
DLD1 [1] = assay: cell viability (CellTiter-Glo) relative to plate median (fraction of plate median); higher = more viable cells; conditions: 5 µM; treatment time 24 h; reporter: 7TFP
How it was run: (§1)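 Luminescence, normalised well by well to the plate median, is tabulated as a mean of independent replicates. There were two replicates, run on colorectal cancer lines stably transduced with lentiviral TCF/Wnt firefly luciferase reporters and dosed with library compounds at a final 5 µM for 24 h. Readouts were firefly luciferase or CellTiterGlo on parallel plates.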

HCT116 = assay: as above; conditions: 5 µM; treatment time 24 h; reporter: TCF4/Wnt
How it was run: as §1

SW480 [2] = assay: as above; conditions: 5 µM; treatment time 24 h; reporter: 7TFP
How it was run: as §1

DLD1 [3] = assay: TCF/Wnt firefly luciferase reporter signal relative to plate median (fraction of plate median); higher = higher Wnt reporter signal; conditions: 5 µM; treatment time 24 h; reporter: 7TFP
How it was run: as §1

SW480 [4] = assay: as above; conditions: 5 µM; treatment time 24 h; reporter: 7TFP
How it was run: as §1

SMILES	cell viability (DLD1 [1])	cell viability (HCT116)	cell viability (SW480 [2])	TCF/Wnt firefly luciferase reporter signal (DLD1 [3])	TCF/Wnt firefly luciferase reporter signal (SW480 [4])
Cc1coc2c1C(=O)C(=O)c1c-2ccc2c1CCCC2(C)C	1.03 ± 0.043	0.999 ± 0.016	1.05 ± 0.028	0.785 ± 0.064	0.994 ± 0.14
COc1ccnc(C[S+]([O-])c2nc3cc(OC(F)F)ccc3[nH]2)c1OC (stereo not given)	0.961 ± 0.0042	1.03 ± 0.014	0.974 ± 0.036	1.06 ± 0.05	1.05 ± 0.071
Cc1ccc(Cl)c(Nc2ccccc2C(=O)O)c1Cl	1.04 ± 0.067	1.06 ± 0.086	1 ± 0.052	1.04 ± 0.021	1.05 ± 0.064
CC1=C(/C=C/C(C)=C/C=C/C(C)=C/C=C/C=C(C)/C=C/C=C(C)/C=C/C2=C(C)C(=O)CCC2(C)C)C(C)(C)CCC1=O [CANTHAXANTHIN (euglenanone)]	1 ± 0.021	0.899 ± 0.067	1.06	1.115 ± 0.0071	1.17 ± 0.014
C[C@]12CC[C@@H]3c4ccc(OS(=O)(=O)O)cc4CC[C@H]3[C@@H]1CCC2=O	1.03 ± 0.035	1.12 ± 0.014	1 ± 0.014	1.24 ± 0.21	1.23 ± 0.028
CCCCCCCCCCCCCCCCCCOCC(O)CO (stereo not given)	0.991 ± 0.084	0.989 ± 0.073	1.02 ± 0.021	1.035 ± 0.0071	1.01 ± 0.09
CC(C)OC(=O)C(C)(C)Oc1ccc(C(=O)c2ccc(Cl)cc2)cc1	1.08 ± 0.071	1.045 ± 0.0071	1.04	0.917 ± 0.14	0.939 ± 0.015
CC(C)CC(NC(=O)OCC1c2ccccc2-c2ccccc21)C(=O)O (stereo in doubt)	1.06 ± 0.057	0.996 ± 0.035	1.01 ± 0.021	0.979 ± 0.027	1.02 ± 0.029
CC(C)c1c(O)ccc2c1CC[C@H]1[C@@](C)(CO)CCC[C@]21C	1.07 ± 0.057	1.03 ± 0.15	1.1 ± 0.085	1.06 ± 0.19	1.04 ± 0.021
CC1NC(=O)CNC1=O (stereo not given) [cyclo(alanylglycyl)]	0.883 ± 0.05	0.918 ± 0.051	0.925 ± 0.054	0.947 ± 0.012	1 ± 0.1
CO[C@@]1(NC(=O)C(C(=O)O)c2ccc(O)cc2)C(=O)N2C(C(=O)O)=C(CSc3nnnn3C)CO[C@@H]21 (stereo not given in full)	1.06	1.02 ± 0.021	1.07	0.962 ± 0.097	1.06 ± 0.035
O=C(O)c1cc(O)c(=O)c2c(O)c(O)ccc2c1	1.02 ± 0.028	1.04 ± 0.12	1.01 ± 0.035	1.05 ± 0.035	1.02 ± 0.021
CO/N=C1\C[C@]2(C[C@@H]3C[C@@H](C/C=C(\C)C[C@@H](C)/C=C/C=C4\CO[C@@H]5[C@H](O)C(C)=C[C@@H](C(=O)O3)[C@]45O)O2)O[C@H](/C(C)=C/C(C)C)[C@H]1C	0.891 ± 0.0092	0.921 ± 0.019	0.896 ± 0.042	0.939 ± 0.24	0.932 ± 0.11
NC(=O)c1ccc([N+](=O)[O-])cc1Cl	1.02 ± 0.047	1.1 ± 0.057	1 ± 0.014	0.894 ± 0.19	0.967 ± 0.075
CCC(Cc1c(I)cc(I)c(N)c1I)C(=O)O (stereo not given)	1.08 ± 0.057	1.05 ± 0.035	1.07 ± 0.028	1.035 ± 0.0071	1.04 ± 0.035
CNC[C@H](O)c1ccc(O)c(O)c1	0.9995 ± 0.00071	1.05 ± 0.021	0.916 ± 0.064	1.11 ± 0.064	1.12 ± 0.042
C[C@@H]1O[C@@H](OC[C@H]2O[C@@H](Oc3c(-c4ccc(O)c(O)c4)oc4cc(O)cc(O)c4c3=O)[C@H](O)[C@@H](O)[C@@H]2O)[C@H](O)[C@H](O)[C@H]1O [RUTOSIDE  (rutin)]	0.972	0.881 ± 0.16	1.01 ± 0.016	1.03 ± 0.042	0.769 ± 0.53
COC(=O)/C=C/c1ccc(O)c(O)c1 [Caffeic acid methylester]	0.918 ± 0.079	0.987 ± 0.12	0.979 ± 0.072	1.02 ± 0.098	1.04 ± 0.087
CCOC(=O)C1=C[C@]2(CC)CCCN3CCc4c(n1c1ccccc41)[C@@H]32	0.916 ± 0.016	1.01 ± 0.088	0.995 ± 0.0071	1.02 ± 0.067	0.782 ± 0.079
CCOC(=O)[C@H](CCc1ccccc1)N[C@@H](C)C(=O)N1[C@H](C(=O)O)C[C@H]2CCCC[C@@H]21	0.923 ± 0.14	1.02 ± 0.068	0.98 ± 0.026	0.912 ± 0.052	0.974 ± 0.093
Cc1cccc(Nc2ccccc2C(=O)O)c1C	1.03 ± 0.1	1 ± 0.038	1.07 ± 0.014	0.927 ± 0.052	1.01 ± 0.089
c1ccc(CN(CC2=NCCN2)c2ccccc2)cc1	0.9805 ± 0.0092	1.03 ± 0.055	1.08 ± 0.021	1.18 ± 0.05	1.06 ± 0.096
C=C1C(=O)[C@]23[C@H](CC[C@@H]1[C@@H]2O)[C@]12CO[C@@]3(O)[C@H](O)[C@H]1C(C)(C)CC[C@@H]2O	0.931 ± 0.058	1.12 ± 0.19	1.045 ± 0.0071	0.876 ± 0.015	0.731 ± 0.035
Nc1nccs1	0.985 ± 0.079	1 ± 0.14	1.02 ± 0.033	1.06 ± 0.13	0.986 ± 0.021
O=C1CN(/N=C/c2ccc(-c3ccc([N+](=O)[O-])cc3)o2)C(=O)N1	0.999 ± 0.044	0.9895 ± 0.005	0.97 ± 0.018	1 ± 0.042	1.02 ± 0.014
C[C@@H]1[C@H]2[C@H](O[C@@H]3O[C@H](CO)[C@@H](O)[C@H](O)[C@H]3O)OC=C(C(=O)O)[C@H]2C[C@@H]1O	1.05 ± 0.035	1.02 ± 0.1	1.03 ± 0.014	1.07 ± 0.1	1.05 ± 0.078
COc1cc(OC)cc(OC)c1	1.03 ± 0.028	1.02 ± 0.028	1.015 ± 0.0071	1.13 ± 0.028	1.1 ± 0.11
CCc1ccc2c(O)c3c(cc2c1C(=O)OC)C(=O)c1c(O)ccc(O)c1C3=O	1.04 ± 0.093	1.06 ± 0.099	1.14 ± 0.13	1.04 ± 0.15	0.967 ± 0.029
NS(=O)(=O)c1cc2c(cc1Cl)NC(C(Cl)Cl)NS2(=O)=O (stereo not given)	0.977 ± 0.047	1.06 ± 0.078	0.973 ± 0.0028	1.11 ± 0.29	0.991 ± 0.013
CC(C)=CCC/C(C)=C\CO	0.992 ± 0.082	1.02 ± 0.042	1.1 ± 0.05	0.999 ± 0.016	0.964 ± 0.046

— the supplement of paper PMC6522484
